# Assay outcomes from PubChem.
# A selection: hits, their analogues and other compounds. The true share with any hit is near 11%.
# L3MBTL1 inh: blocks human L3MBTL1; AlphaScreen L3MBTL1–H3K9me1 peptide binding; Potency, µM (titrated, usually from 57.1 µM), for the others: top-dose activity, negative = inhibition, hits mostly inhibitors; AID 485360; Q9Y468; 230,000 tested, 0.66% active; note: % is set by controls: 0 for no effect and ±100 for the full control effect; nearly all actives have a fitted effect of over 60% in size
#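 L3MBTL1 (50 nM) pre-complexed 30 min with biotinylated H3(1-15)K9me1 peptide (75 nM), then compounds added for 30 min at room temperature; AlphaScreen streptavidin donor/nickel chelate acceptor beads (10 ug/mL final) read after 30 min dark incubation.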
# G9a inh: G9a (human) methyltransferase inhibition; G9a H3K9 monomethylation, AlphaScreen, 2 h; Potency, µM (series often up to 102 µM), without a hit: at the top dose activity, negative = inhibition, most hits filed as inhibitors; 350,000 tested, 8.8% active; AID 504332; note: % is set by controls: 0 for no effect and ±100 for the full control effect; nearly all actives have a fitted effect of over 75% in size
# Target sequence (Q96KQ7 913-1193 limits assumed): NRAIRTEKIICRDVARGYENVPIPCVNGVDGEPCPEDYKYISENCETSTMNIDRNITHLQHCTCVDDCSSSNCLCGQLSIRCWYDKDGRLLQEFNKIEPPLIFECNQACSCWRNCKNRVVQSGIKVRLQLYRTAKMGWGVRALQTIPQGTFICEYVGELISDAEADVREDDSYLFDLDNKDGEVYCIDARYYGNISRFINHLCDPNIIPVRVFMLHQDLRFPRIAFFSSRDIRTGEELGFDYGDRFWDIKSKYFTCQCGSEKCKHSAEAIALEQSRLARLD
#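 Methyltransferase reactions run at room temperature for 2 h (20 nM enzyme, 500 nM biotin-H3K9 peptide, 20 uM SAM) after a 15 min compound preincubation; product detected by AlphaScreen beads and anti-H3K9me1 antibody.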
# JMJD2A Tudor inh: blocks the human JMJD2A Tudor domain; O75164; AlphaScreen JMJD2A-Tudor / H3K4me3 peptide binding; Potency, µM (top dose mostly 114 µM), for inactives: at the highest dose activity change, negative = inhibition, hits mostly inhibitors; AID 504339; 390,000 tested, 4.4% active; note: % is set by controls: 0 for no effect and ±100 for the full control effect; nearly all actives have a fitted effect of over 50% in size
# BAZ2B block: BAZ2B (human) inhibition; Q9UIF8; AlphaScreen BAZ2B-H3K14Ac peptide displacement; Potency, µM (highest dose often 114 µM), for inactives: at the highest dose activity change, negative = inhibition, actives largely listed as inhibitors; 360,000 tested, 4.4% active; note: % is set by controls: 0 for no effect and ±100 for the full control effect; nearly all actives have a fitted effect of over 60% in size
#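 In this displacement format the biotinylated H3(5-23) peptide acetylated at Lys14 serves as ligand at 50 nM, with BAZ2B at 50 nM in PBS pH 7.4 containing 0.01% Tween-20. Donor and acceptor beads are 10 ug/mL final.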
# HP1b chromo inh: HP1-beta chromodomain-methylated histone interaction inhibition. P83916. AlphaScreen HP1-beta / biotin-H3K9me3 peptide binding. Potency, µM (doses to about 114 µM), inactives show at the top dose activity change, negative = inhibition, usual class: inhibitors. 390,000 tested, 0.56% active. AID 540317; note: nearly all actives have a fitted effect of over 70% in size
# Target sequence (P83916 whole entry, looked up): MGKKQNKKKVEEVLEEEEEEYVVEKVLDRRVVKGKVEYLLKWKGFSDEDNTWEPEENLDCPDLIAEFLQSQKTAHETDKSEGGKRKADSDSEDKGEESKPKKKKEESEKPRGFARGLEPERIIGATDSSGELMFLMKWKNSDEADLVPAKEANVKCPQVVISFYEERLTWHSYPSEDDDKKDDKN
#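 AlphaScreen: HP1-beta (50 nM) preformed 30 min with biotin-H3(1-18)K9me3 peptide (50 nM) in PBS pH 7.4, 0.01% Tween-20. Compound added for 30 min at RT, then streptavidin donor/nickel chelate acceptor beads (10 ug/mL) for 30 min.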
# Starred values were filed as active, the others as inactive; ? = inconclusive; . = no result shown; [ ] = another dose, or the depositor's remark. Calls come from the whole dose curve; as a rule, active = well fitted inhibition curve with a large enough effect; inconclusive = small, poorly fitted or top-dose-only effect; inactive = no such curve, though single readings can be large or run the other way. Potency is the fitted concentration of half-maximal effect.
SMILES,L3MBTL1 inh,G9a inh,JMJD2A Tudor inh,BAZ2B block,HP1b chromo inh
COc1ccccc1NC(=O)CSc1nnc(NC(=O)Nc2ccc(C)cc2)s1,.,?,-15%,-3%,17%
O=C(NC(=S)Nc1ccccc1N1CCCC1)c1ccc(F)cc1,-5%[11.4 µM],32µM*,35µM*,25µM*,50µM*
CCCN1CNc2c(c(=O)[nH]c(=S)n2CCc2cccc(Cl)c2)C1,.,.,-13%,.,28%
COc1ccc(CNC(=O)CSCc2ccc(C)cc2)c(OC)c1,.,-2%[59 µM],-3%,6%,58%
S=C(NCCCN1CCOCC1)Nc1ccc(Cl)cc1,7%,18%[59 µM],1%,9%,43%
COCCSc1nnc(NC(=O)C2CCCO2)s1 (stereo unspecified),11%,-6%,-6%,12%,24%
COc1ccc(Cn2nnc3c(=O)[nH]c(C(=O)NCCc4ccc(F)cc4)nc32)cc1OC,3%,-11%[59 µM],79µM*,-1%,12%
CCc1ccc(S(=O)(=O)/N=C2\C=C(NS(=O)(=O)c3ccccc3)C(=O)c3ccccc32)cc1,.,13µM*,22µM*,8.9µM*,14µM*
CCC(=O)N1CCc2cc(Br)cc(S(=O)(=O)N(CC)Cc3ccccc3)c21,.,?,6%,-3%,31%
CN(C)C(=O)CSc1ccc(S(=O)(=O)N2CCCC2)cn1,-1%,56µM*,-3%,-3%,26%
COc1ccc(OCc2nnc3n2N=C(c2ccc(C)cc2)CS3)cc1,.,?,-8%,-9%,33%
COc1cccc(NC(=O)Cn2c(CCC(=O)O)ccc2-c2ccc(Cl)cc2)c1,-19%,.,-22%,45µM*,-13%
O=c1[nH]c2ccc(Cl)cc2c(-c2ccccc2)c1CN1CCOCC1,-4%,35µM*,?,-9%,2%
C#CCOCCOCCOCCNc1nc(N2CCN(C(=O)[C@H](CCCCN)n3cc([C@@H](N)[C@H](C)CC)nn3)CC2)nc(N2CCN(C(=O)[C@H](CCCCN)n3cc([C@@H](N)CC(N)=O)nn3)CC2)n1,2%,.,-26%,.,78%
NS(=O)(=O)c1ccc(CNC(=S)Nc2ccc(Cl)c(Cl)c2)cc1,.,45µM*,-17%,-12%,-1%
COc1ccc(S(=O)(=O)N2CCN(Cc3cc(OC)c(OC)c(OC)c3)CC2)cc1,45%,.,3.2µM*,?,?
O=C1C(N2CCOCC2)=C(n2nnc3ccccc32)C(=O)c2ccccc21,.,40µM*,-2%[11.4 µM],10µM*,?
COc1ccc(C)cc1S(=O)(=O)NCC(c1ccc(N(C)C)cc1)N1CCc2ccccc21 (stereo unspecified),.,10µM*,14µM*,10µM*,?
O=[N+]([O-])c1cccc(CN2CCN(c3cccc4[nH]ccc34)CC2)c1,.,32µM*,56µM*,?,-29%
CC1CN(CCOc2ccc(F)cc2)CC(C)O1 (stereo unspecified),1%,7.1µM*,20µM*,50µM*,?
CS(=O)(=O)N1CCN(c2ccccc2NC(=S)NC(=O)c2cccs2)CC1,-8%,17%,-11%[11.4 µM],?,16%
COc1cccc(NCc2ccc([N+](=O)[O-])s2)c1,-2%,13µM*,?,?,?
CCn1c(SCC(N)=O)nnc1-c1cc2c(C)nn(-c3ccccc3)c2s1,-2%,45µM*,-15%,9%,34%
Cc1cc(-c2csc(NC(=O)c3ccc(=O)[nH]c3)n2)c(C)n1Cc1ccccc1,?,?,?,-25%,10%
COc1ccc(-n2ccn(Cc3ccc(C)cc3)c(=O)c2=O)cc1OC,.,-45%[59 µM],-10%,-13%,-3%
SMILES,L3MBTL1 inh,G9a inh,JMJD2A Tudor inh,BAZ2B block,HP1b chromo inh
CN(C(=O)Cn1cc([N+](=O)[O-])ccc1=O)C1CCCCC1,4%,-6%[12.7 µM],-13%,8%,9%
CCCc1cc(=O)n2c(C(=O)Nc3ccc(OCC)cc3)c(C(=O)Nc3ccc(C)cc3)sc2n1,.,?,-5%,-1%,3%
Cc1cccc(NC(=O)c2sc3nc4c(cc3c2N)CN(C(C)C)CC4)c1,.,14µM*,50µM*,?,-19%
O=C(CSc1nccn1-c1ccc(Cl)cc1)N1CCCc2ccccc21,-20%,50µM*,?,35µM*,?
CC(=O)N1N=C(c2ccc([N+](=O)[O-])cc2)CC1c1ccccc1Cl (stereo unspecified),-18%,50µM*,?,?,?
CCOC(=O)c1cc(C)n(-c2ccccc2)c1C,-12%,4%,-29%,79µM*,1%
COCCN(C(=O)CC1C(=O)NCCN1Cc1ccc(-c2ccccc2)cc1)C(C)C (stereo unspecified),-10%,50µM*,-19%,-17%,25%
Cc1ccc(NC(=O)CSc2nncn3c2cc2sccc23)cc1F,.,-5%[59 µM],-29%,?,-3%
Cc1n[nH]c(=S)n1-c1cccc(Cl)c1,-3%,4µM*,7.9µM*,-4%,22%
CCCCN(C(=O)CSc1nnc2ccccn12)c1c(N)n(Cc2ccccc2)c(=O)[nH]c1=O,-19%,?,-6%,4%,12%
COc1cc2c(cc1OC)C(COc1ccc3c(C)cc(=O)oc3c1)N(C(=O)c1ccccc1F)CC2 (stereo unspecified),.,7%[59 µM],3%,-4%,25%
CCOC(=O)c1cc2c(C)n(-c3ccc(OCC)cc3)c(C)c2ccc1=O,-8%,.,?,50µM*,?
O=c1c2[nH]c3ccsc3c2cnn1Cc1ccccc1F,.,.,-3%,.,.
COc1cc(C(=O)NNC(=S)NC(=O)c2ccccc2C)cc(OC)c1OC,14%,?,5%,0%,29%
FC(F)(F)c1nc(=S)c2ccccc2[nH]1,.,67%,50µM*,8%,?
Cc1nc(-c2ccc(S(=O)(=O)Nc3cc(Cl)ccc3C)cc2)co1,.,0%[59 µM],-12%,-17%,30%[57 µM]
O=C(Nc1cccc2cccnc12)c1ccc(Br)cc1,.,.,79%,.,140%
Nc1ccc(N2CCCC2)c(S(=O)(=O)Nc2cccc(C(F)(F)F)c2)c1,-14%,.,45µM*,.,?
Cn1c(=O)[nH]c(=O)c2c1[nH]c(=S)n2CCCc1ccccc1,7%,.,3.2µM*,25µM*,10µM*
COc1cccc(CNC(=O)c2cnc(N3CCCC3)nc2C)c1,.,16%[59 µM],-7%,-9%,42%
O=C(Nc1ccc(S(=O)(=O)N2CCCC2)cc1)c1c(F)cccc1F,.,14%,-16%,-5%,11%
Cc1coc2cc3oc(=O)c4c(c3cc12)CCC4,.,-9%[12.7 µM],.,8%,.
CCc1cc2c(cc3c(=O)n(CC(=O)NC(C)C)nc(CC)n32)s1,.,-5%[59 µM],8%,4%,42%
CCCCCCOC(=O)C1(O)CC2OC1(C)n1c3ccccc3c3c4c(c5c6ccccc6n2c5c31)C(=O)NC4 (stereo unspecified),.,26%[2.33 µM],.,.,.
Cn1c(N)c(C(=O)COC(=O)c2ccccn2)c(=O)n(C)c1=O,-2%,20µM*,79µM*,79µM*,2%
SMILES,L3MBTL1 inh,G9a inh,JMJD2A Tudor inh,BAZ2B block,HP1b chromo inh
CN(C)c1cccc(/C=C(\C#N)c2ccccc2)c1,-2%,45µM*,-13%,-36%,21%
Cc1cc(NS(=O)(=O)c2ccc(NC(=S)NC(=O)c3cccc(S(=O)(=O)N(C)C)c3)cc2)no1,-22%,35µM*,-9%,-18%,0%
Cc1ccc2cc3c(nc2c1)OCC3,.,23%,?,-22%,31%
O=C(Cc1ccc(Cl)cc1)N1CCN(c2ccc(F)cc2)CC1,.,42%[0.501 µM],-19%,-20%,83%
C=CCc1ccccc1OCCNCc1ccccc1,.,8.9µM*,0.89µM*,?,?
Cc1c(/C=N/NC(=O)CNc2ccccc2)c2ccccn2c1C(=O)c1ccncc1,-26%,45µM*,-15%,?,-2%
